LANA-H2B inh: blocks KSHV LANA binding to histone H2A/H2B | inhibition, % (test concentration not listed) | hit rate 0.6% among 320,000 | Q9QR71 | AID 2629 | cell-free LANA-H2A/H2B peptide, fluorescence polarization; in the data active means inhibition mostly above about 10%, no sharp cut-off; inactive means mostly below about 6.7%
ABHD5-PLIN5 inh: inhibitors of human ABHD5-perilipin-5 interaction; AID 602281; hit rate 0.78% among 360,000; Split G. princeps luciferase complementation, luminescence, 4 h; inhibition, % at 4 µM; Q00G26+Q8WTS1;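 active means inhibition above the mean inhibition across every tested compound plus 3 SD, cut at about 22% in these data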;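 further: 0% = DMSO only wells and the 100% control is not disclosed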
ALR inh: inhibitors of human sulfhydryl oxidase ALR; inhibition, % (test concentration not listed); hit rate 3.8% among 290,000; purified ALR, DTT oxidation, H2O2 HRP-luminol luminescence; P55789;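 active means mean replicate inhibition above about 79%, with every replicate also reaching it, limit read from the data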
PRMT1 inh: inhibitors of human PRMT1; recombinant PRMT1, activity-based probe fluorescence polarization; inhibition, % at 2.79 µM; hit rate 1.3% among 370,000;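 active means inhibition above about 21% made by adding two undisclosed values, limit read from the data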
rCAG RNA binder: r(CAG) repeat RNA binding; inhibition, % at 3 µM; hit rate 1.3% among 370,000; TO-PRO-1 dye displacement fluorescence; AID 651821;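 active means inhibition above the plate cutoff, the mean of all test compounds on that plate plus 3 SD, cut at about 35% in these data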;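 further: 0% = DMSO alone and 100% = 100 µM mitoxantrone as full dye displacement; higher means more dye released from RNA so lower well fluorescence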
Rtt109 HAT inh: C. albicans Rtt109 histone acetyltransferase inhibition. inhibition, % at 34.9 µM. Q5AAJ8. purified Rtt109/Vps75, ThioGlo CoA-SH fluorescence, 4 h. hit rate 0.16% among 330,000;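 active means inhibition of at least 50% in every replicate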
ABHD5-PLIN5 conf: confirmation of human ABHD5-PLIN5 interaction inhibitors | shares compounds with ABHD5-PLIN5 inh | biochemical ABHD5-PLIN5 interaction, luminescence | inhibition, % at 4 µM | hit rate 67% among 2,200 | AID 651612; in the data active means inhibition above about 23%;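 further: 0% = DMSO vehicle wells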
HNF4 counter: HNF4 split-luciferase signal hit, counter-screen | HNF4 dimerization, luminescence, biochemical | AID 651674 | hit rate 77% among 2,200 | inhibition, % at 4 µM | shares compounds with ABHD5-PLIN5 inh;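 active means mean inhibition across replicate wells exceeding the computed hit threshold, cut at about 13% in these data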;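 further: light from luciferase halves that rejoin when HNF4 fusion proteins dimerize; 0% = DMSO only wells and the 100% control is not given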
Target sequence (P41235 whole entry, looked up, the tested form may be a part): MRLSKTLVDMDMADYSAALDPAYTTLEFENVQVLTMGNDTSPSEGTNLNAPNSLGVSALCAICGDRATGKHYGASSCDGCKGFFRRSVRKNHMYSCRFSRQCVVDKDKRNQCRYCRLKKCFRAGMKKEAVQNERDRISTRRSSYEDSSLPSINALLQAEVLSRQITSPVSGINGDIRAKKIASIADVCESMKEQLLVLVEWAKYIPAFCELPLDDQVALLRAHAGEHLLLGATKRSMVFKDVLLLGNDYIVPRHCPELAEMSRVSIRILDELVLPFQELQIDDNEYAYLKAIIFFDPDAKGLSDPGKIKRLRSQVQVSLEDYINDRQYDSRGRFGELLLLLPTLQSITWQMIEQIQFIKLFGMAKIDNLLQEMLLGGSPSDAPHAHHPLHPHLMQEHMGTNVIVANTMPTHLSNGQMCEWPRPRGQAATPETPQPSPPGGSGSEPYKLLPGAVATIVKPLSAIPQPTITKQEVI
* marks the source's active call; other numbers are inactive results; x = no result given. Shown are actives, neighbours in structure and some others; about 5.9% of the full set was active somewhere.

SMILES | LANA-H2B inh | ABHD5-PLIN5 inh | ALR inh | PRMT1 inh | rCAG RNA binder | Rtt109 HAT inh | ABHD5-PLIN5 conf | HNF4 counter
Cc1cc(O)c(-c2cc(O)c(C)cc2O)cc1O | -3.4 | 43.6* | 22.6 | 87.5* | 5.4 | -0.2 | 37.4* | 86.6*
C=CC[C@H](CC(=O)OC(C)(C)C)C(=O)OC[C@@H]1CCCN1C(=O)[C@@H](CC=C)CC(=O)N[C@H](CO)Cc1ccccc1 | -0.1 | 2.1 | -5.9 | -0.8 | -9.6 | 2.4 | x | x
COc1ccc(OC)c(/C=C/C(=O)c2ccc(Cl)cc2)c1 | -5.7 | 49.4* | 22.2 | 0.9 | 8.4 | -7.2 | 71.6* | 55.1*
COc1ccc(C)c2sc(N(CCN(C)C)C(=O)/C=C/c3cccs3)nc12 | -1.6 | 35.1* | -5.0 | 5.5 | 0.0 | -20.9 | 22.6* | 7.5
CCCCCCCCN1CCS(=O)(=O)N(Cc2ccc(C(F)(F)F)cc2)C(C(=O)OC)C1 (stereo not drawn) | x | x | x | 0.8 | 4.2 | x | x | x
N#C/C(=C\c1cccc(Br)c1)C(=O)N1CCCCC1 | 1.0 | 24.1* | 11.1 | 2.0 | -3.0 | 1.9 | 71.3* | 53.4*
COc1ccc(-n2c(C)cc(/C=C3\SC(=S)NC3=O)c2C)cc1 | -4.6 | 3.1 | 24.1 | -2.0 | 13.5 | x | x | x
COc1ccc(OC)c2sc(NC(=O)C(C)C)nc12 | -0.1 | 4.5 | -21.8 | -2.4 | 0.0 | 0.2 | x | x
O=c1[nH]c(SCc2ccc(OC(F)(F)F)cc2)nc2c1CCC2 | x | -5.7 | x | 2.6 | 0.9 | x | x | x
COc1ccc(NC(=O)C2(C)Cc3c(-c4cccc(C(N)=O)c4)ccnc3O2)cc1 (stereo not drawn) | x | 1.8 | x | -0.3 | -0.1 | x | x | x
CC1CCN(S(=O)(=O)c2ccc(NC(=O)Cc3cccs3)cc2)CC1 | -4.8 | 33.2* | -9.7 | 7.0 | 24.0 | 6.0 | 43.7* | 1.3
CCC(c1nnnn1Cc1ccco1)N(Cc1cc2cc(C)cc(C)c2[nH]c1=O)CC1CCCO1 (stereo not drawn) | -4.2 | 27.6* | 10.3 | 19.1 | 10.9 | 0.9 | 10.2 | 10.2
C=C(C)[C@@H]1C2=CC(C(=O)OC)=C(C[C@H](C(=C)C)[C@H]3O[C@H]3C3=C[C@H]1OC3=O)O2 | x | 62.5* | x | 7.5 | -2.4 | x | 86.7* | 77.7*
N#C/C(=C\c1ccccc1)C(=O)N1CCN(c2ccccc2F)CC1 | -2.1 | 37.9* | 8.9 | 5.2 | 0.0 | 0.9 | 51.9* | 38.5*
COc1ccccc1C(=O)NC(C)C(c1cccs1)N1CCOCC1 (stereo not drawn) | 0.0 | -1.7 | -4.0 | 0.4 | -5.6 | 8.7 | x | x
Cc1noc(C)c1NC(=O)N(C)C[C@@H]1OCc2cn(nn2)CCCC(=O)N([C@@H](C)CO)C[C@H]1C | x | x | x | -0.5 | 1.9 | x | x | x
COc1ccc([N+](=O)[O-])c(C=CC(=O)c2ccccn2)c1 | x | 52.9* | x | 18.5 | 4.3 | x | 97.8* | 101.3*
CC1(C(=O)NCC2CC2)Cc2c(-c3ccc4c(c3)OCO4)ccnc2O1 (stereo not drawn) | x | 7.0 | x | -1.8 | 1.1 | x | x | x
CC(C)(C)NC(=O)C(c1ccc(C(F)(F)F)cc1)n1c(=O)c(-c2ccco2)nc2ccccc21 (stereo not drawn) | x | 60.0* | x | 20.8 | 27.0 | x | 87.3* | 37.5*
CCOC(=O)C1=C(C)NC(C)=C(C(=O)OCC)C1C(=O)OCC(=O)N(C)C1CCS(=O)(=O)C1 (stereo not drawn) | 19.6* | 96.0* | 1.8 | -3.7 | 2.8 | -7.7 | 5.8 | 10.3
CN1CCS/C1=C/C=C1/SC(=S)N(Cc2ccccc2)C1=O | -3.8 | 25.3* | -42.4 | -54.3 | -16.8 | -2.1 | 22.3* | 17.7*
CCn1c2ccccc2c2cc(NC(=O)CSc3nnc(C4CC4)n3Cc3ccco3)ccc21 | -1.0 | 30.9* | 97.6* | 5.7 | 12.2 | 0.7 | 11.4 | 24.6*
Cc1ccccc1-c1cc2nc(NCc3ccc(N(C)C)cc3)n(C)c(=O)c2s1 | x | -7.3 | x | 0.1 | 8.0 | x | x | x
CN(C)CCCN(C(=O)c1sc2ccccc2c1Cl)c1nc2ccc(F)cc2s1 | -2.1 | 25.0* | -16.9 | 1.3 | 2.9 | 11.1 | 19.4 | 4.0
O=C(NCC1CC1)c1ccc2sc([C@@H]3O[C@H](CO)[C@H](O)[C@H](O)[C@H]3O)nc2c1 | x | -6.0 | x | -0.1 | 3.2 | x | x | x
N=c1c(C(=O)NCc2ccc(F)cc2)cc2c(=O)n3ccccc3nc2n1Cc1ccco1 | 5.2 | 19.8 | x | 5.4 | 13.3 | -100.2 | x | x
Cc1cc(N2CCCC2)c(F)cc1/C=C\[N+](=O)[O-] | x | 47.0* | x | -17.3 | -2.2 | 19.2 | 97.2* | 95.0*

Screening results deposited in PubChem BioAssay by several laboratories.
